Test results from the supplement of paper PMC11001985.

These targets were tested with C#CCNC(=O)CCSSCCC(=O)NCCc1ccc(C=O)c(C=O)c1 (assay: lysine labeling ratio R10:1 (500 µM / 50 µM probe), SILAC-ABPP in living cells; higher = lower intrinsic lysine reactivity toward the probe, active = 2 or less). Conditions: HeLa; probe concentrations 500 vs 50 µM.
Outline: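 Measurements came from LC-MS/MS on a TIMS-TOF Pro of mixed SILAC light and heavy HeLa lysates after click to biotin-azide, trypsin digestion, neutravidin capture, DTT release and alkylation. Before lysis, the living cells sat in PBS at room temperature with 50 µM or 500 µM of an alkyne-tagged, disulfide-linked lysine probe, and labels were swapped forward and reverse. R per lysine is the median across both swap directions of the filtered median high-probe/low-probe MS1 peptide ratio. The cap is 20.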

UniProt Q14126, sequence (Q14126 whole entry): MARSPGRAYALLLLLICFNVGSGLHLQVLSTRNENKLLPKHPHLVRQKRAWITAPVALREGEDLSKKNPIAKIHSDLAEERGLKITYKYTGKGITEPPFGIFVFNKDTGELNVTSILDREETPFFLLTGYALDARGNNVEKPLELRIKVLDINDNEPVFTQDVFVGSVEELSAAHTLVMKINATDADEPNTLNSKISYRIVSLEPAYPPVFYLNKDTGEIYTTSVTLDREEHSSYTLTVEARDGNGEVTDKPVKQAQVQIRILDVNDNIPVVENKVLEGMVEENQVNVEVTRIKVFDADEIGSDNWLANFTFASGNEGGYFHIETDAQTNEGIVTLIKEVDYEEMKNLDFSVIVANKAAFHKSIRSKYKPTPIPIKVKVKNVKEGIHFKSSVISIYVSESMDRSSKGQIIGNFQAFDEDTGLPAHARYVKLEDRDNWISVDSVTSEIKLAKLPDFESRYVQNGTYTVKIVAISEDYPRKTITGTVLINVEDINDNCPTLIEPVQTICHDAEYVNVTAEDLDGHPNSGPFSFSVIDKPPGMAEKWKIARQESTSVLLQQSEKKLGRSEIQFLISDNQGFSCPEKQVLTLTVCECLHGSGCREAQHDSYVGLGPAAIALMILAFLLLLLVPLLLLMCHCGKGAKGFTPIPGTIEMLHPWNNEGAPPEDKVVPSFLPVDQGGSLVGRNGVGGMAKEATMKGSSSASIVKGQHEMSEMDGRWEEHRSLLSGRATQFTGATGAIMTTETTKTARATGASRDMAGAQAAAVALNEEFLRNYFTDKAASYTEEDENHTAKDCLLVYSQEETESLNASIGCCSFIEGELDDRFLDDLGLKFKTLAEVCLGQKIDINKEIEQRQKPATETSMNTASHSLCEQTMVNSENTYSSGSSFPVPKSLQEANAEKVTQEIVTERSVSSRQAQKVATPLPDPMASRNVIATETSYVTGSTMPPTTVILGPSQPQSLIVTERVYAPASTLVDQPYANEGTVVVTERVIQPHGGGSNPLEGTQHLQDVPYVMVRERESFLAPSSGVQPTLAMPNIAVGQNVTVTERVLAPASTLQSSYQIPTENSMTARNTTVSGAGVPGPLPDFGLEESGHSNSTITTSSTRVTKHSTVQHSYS
UniProt P05387, sequence (P05387 whole entry): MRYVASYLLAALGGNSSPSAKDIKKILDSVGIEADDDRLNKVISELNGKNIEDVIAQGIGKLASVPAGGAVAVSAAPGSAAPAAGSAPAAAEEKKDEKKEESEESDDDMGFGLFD
UniProt O96005, sequence (O96005 whole entry): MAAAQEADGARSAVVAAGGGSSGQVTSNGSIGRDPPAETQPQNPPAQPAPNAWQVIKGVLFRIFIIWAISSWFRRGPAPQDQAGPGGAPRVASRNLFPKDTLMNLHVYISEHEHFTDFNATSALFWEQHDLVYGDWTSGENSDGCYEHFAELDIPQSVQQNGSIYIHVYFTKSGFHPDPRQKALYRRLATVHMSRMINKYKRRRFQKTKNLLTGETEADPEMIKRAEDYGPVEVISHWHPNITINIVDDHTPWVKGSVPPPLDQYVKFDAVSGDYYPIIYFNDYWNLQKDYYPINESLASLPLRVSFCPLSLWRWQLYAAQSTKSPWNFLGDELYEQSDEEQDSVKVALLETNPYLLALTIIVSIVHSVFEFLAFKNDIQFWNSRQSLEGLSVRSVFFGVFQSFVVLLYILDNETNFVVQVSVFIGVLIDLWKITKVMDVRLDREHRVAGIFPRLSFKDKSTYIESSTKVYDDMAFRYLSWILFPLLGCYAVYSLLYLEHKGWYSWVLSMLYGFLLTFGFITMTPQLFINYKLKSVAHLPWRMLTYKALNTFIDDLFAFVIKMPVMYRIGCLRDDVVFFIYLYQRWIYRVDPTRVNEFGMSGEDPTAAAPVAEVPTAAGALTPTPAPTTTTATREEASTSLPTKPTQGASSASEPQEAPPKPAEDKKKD
UniProt Q9NYU2, sequence (Q9NYU2 whole entry): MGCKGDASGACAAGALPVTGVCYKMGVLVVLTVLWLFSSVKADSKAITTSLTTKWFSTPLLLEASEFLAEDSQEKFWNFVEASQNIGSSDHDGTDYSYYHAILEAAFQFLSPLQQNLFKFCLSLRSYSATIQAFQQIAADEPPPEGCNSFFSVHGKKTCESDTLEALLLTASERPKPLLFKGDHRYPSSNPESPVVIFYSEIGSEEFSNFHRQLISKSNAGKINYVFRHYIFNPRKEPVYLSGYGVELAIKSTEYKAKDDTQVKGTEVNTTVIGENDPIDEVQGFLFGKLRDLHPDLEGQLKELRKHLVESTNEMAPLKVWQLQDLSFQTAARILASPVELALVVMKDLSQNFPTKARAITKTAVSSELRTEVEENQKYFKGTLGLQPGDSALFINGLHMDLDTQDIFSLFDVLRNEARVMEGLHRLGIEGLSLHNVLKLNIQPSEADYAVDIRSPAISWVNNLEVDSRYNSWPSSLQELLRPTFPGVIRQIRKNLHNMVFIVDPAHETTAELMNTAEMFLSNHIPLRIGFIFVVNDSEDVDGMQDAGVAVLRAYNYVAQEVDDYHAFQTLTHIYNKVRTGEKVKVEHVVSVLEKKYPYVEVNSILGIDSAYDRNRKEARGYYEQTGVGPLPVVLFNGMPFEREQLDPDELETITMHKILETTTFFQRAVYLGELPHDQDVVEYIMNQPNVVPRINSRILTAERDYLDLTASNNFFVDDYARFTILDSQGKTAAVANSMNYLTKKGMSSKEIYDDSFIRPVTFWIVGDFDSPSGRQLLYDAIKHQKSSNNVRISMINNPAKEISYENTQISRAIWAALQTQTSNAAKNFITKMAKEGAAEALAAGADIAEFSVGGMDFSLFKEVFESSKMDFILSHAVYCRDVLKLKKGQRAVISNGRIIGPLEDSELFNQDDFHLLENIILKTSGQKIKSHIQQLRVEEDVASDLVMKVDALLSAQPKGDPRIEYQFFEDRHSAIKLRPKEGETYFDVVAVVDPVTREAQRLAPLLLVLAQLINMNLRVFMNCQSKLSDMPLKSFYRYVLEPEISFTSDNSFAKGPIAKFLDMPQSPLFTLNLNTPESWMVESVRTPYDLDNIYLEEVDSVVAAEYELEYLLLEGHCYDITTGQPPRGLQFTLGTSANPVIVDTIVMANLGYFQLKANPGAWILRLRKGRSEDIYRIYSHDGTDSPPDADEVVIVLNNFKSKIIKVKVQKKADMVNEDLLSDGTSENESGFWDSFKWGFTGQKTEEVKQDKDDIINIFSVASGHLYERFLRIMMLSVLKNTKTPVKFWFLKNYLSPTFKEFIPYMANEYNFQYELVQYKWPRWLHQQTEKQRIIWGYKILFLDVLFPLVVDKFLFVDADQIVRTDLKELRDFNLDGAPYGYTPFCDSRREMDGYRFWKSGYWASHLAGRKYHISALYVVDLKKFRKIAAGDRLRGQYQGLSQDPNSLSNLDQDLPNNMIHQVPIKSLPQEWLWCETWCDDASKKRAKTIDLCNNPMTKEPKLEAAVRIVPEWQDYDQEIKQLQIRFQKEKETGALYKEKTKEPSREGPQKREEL
UniProt P52272, sequence (P52272 whole entry): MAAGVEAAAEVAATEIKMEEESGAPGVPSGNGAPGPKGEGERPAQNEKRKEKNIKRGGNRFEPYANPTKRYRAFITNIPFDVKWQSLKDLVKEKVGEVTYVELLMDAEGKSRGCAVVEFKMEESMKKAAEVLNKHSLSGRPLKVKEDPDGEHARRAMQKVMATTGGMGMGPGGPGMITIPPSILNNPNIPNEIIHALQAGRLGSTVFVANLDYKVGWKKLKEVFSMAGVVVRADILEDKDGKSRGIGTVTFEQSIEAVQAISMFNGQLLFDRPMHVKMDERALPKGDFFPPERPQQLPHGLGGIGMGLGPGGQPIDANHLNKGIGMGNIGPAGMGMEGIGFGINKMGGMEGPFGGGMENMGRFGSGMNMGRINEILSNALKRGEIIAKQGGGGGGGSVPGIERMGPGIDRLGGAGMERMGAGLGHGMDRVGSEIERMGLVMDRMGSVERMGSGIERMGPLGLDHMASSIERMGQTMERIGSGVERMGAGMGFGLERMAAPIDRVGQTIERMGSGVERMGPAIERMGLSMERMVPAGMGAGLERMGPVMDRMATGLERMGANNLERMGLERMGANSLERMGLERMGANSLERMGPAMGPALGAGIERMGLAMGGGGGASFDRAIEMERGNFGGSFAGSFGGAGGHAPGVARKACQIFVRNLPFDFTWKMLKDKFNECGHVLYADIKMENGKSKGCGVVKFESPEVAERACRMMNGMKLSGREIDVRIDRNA
UniProt Q96TA1, sequence (Q96TA1 whole entry): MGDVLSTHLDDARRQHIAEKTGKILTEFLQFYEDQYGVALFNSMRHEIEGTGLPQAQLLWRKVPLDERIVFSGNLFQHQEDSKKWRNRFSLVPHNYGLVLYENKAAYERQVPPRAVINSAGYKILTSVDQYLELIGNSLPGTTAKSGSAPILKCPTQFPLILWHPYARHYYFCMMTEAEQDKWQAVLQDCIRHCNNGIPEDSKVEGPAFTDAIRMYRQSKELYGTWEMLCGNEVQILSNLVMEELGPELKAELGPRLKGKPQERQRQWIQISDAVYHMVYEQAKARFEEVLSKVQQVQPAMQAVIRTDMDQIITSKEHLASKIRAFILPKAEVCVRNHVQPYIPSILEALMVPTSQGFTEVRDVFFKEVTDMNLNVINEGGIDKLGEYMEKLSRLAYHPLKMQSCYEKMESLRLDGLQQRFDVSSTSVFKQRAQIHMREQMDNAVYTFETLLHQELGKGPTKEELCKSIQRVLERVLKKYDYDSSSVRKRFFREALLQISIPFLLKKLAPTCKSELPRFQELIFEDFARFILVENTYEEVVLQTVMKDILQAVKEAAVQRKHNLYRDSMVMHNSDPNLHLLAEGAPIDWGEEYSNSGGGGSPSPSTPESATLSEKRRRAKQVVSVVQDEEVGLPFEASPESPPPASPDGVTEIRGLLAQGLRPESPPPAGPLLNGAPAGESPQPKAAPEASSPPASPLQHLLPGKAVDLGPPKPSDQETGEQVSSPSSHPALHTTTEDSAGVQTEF
UniProt P0C0S5, sequence (P0C0S5 whole entry): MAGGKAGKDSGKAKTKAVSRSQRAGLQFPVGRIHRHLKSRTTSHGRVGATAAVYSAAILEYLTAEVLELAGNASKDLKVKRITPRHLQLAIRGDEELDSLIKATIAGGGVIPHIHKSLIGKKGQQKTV

Lysine labeling ratio R10:1, inactive:
CD63 (lysine site: K162) (UniProt P08962) 4.92, PAICS (lysine site: K110) (UniProt P22234) 3.11, EPHA2 (lysine site: K476) (UniProt P29317) 3.45, RPLP2 (lysine site: K25) (UniProt P05387) 2.1, HSPA9 (lysine site: K143) (UniProt P38646) 2.54, EGFR (lysine site: K294) (UniProt P00533) 3.59, UniProt P62269 (lysine site: K137) 3.21, RPL5 (lysine site: K188) (UniProt P46777) 4.22, BASP1 (lysine site: K149) (UniProt P80723) 3.54, HSPA8 (lysine site: K328) (UniProt P11142) 3.91, IQGAP1 (lysine site: K1128) (UniProt P46940) 2.31, MAN1B1 (lysine site: K354) (UniProt Q9UKM7) 2.81, UniProt P02768 (lysine site: K499) 7.98, SLC44A2 (lysine site: K210) (UniProt Q8IWA5) 2.8, UniProt Q9NYU2 (lysine site: K362) 3.31, CD58 (lysine site: K62) (UniProt P19256) 5.48, CD151 (lysine site: K127) (UniProt P48509) 2.31, COL5A1 (lysine site: K905) (UniProt P20908) 3.42, PPIA (lysine site: K155) (UniProt P62937) 2.47, ITIH1 (lysine site: K125) (UniProt P19827) 4.42, UniProt Q96TA1 (lysine site: K322) 5.91, DSG2 (lysine site: K406) (UniProt Q14126) 3.75

Lysine labeling ratio R10:1, active:
CLPTM1 (lysine site: K224) (UniProt O96005) 1.69, DSG2 (lysine site: K451) (UniProt Q14126) 0.823, COPA (lysine site: K607) (UniProt P53621) 1.94, CLU (lysine site: K62) (UniProt P10909) 1.13, DDX23 (lysine site: K204) (UniProt Q9BUQ8) 0.85, FLNB (lysine site: K1955) (UniProt O75369) 1.23, SDF4 (lysine site: K121) (UniProt Q9BRK5) 1.36, PDIA4 (lysine site: K245) (UniProt P13667) 1.07, UniProt P0C0S5 (lysine site: K16) 1.12, UniProt P14618 (lysine site: K66) 1.62, UniProt O95980 (lysine site: K684) 1.24, RDX (lysine site: K165) (UniProt P35241) 2, HNRNPM (lysine site: K242) (UniProt P52272) 1.67, ITGA6 (lysine site: K310) (UniProt P23229) 1.72, CCT5 (lysine site: K214) (UniProt P48643) 1.21, PPIB (lysine site: K98) (UniProt P23284) 1.78, MET (lysine site: K595) (UniProt P08581) 1.67, ACTR3 (lysine site: K348) (UniProt P61158) 1.4
